Laboratory results as given in PubChem BioAssay (NCATS).
Records with an inconclusive call do not appear. Calls of active or inactive are those of the source. Unless noted, calls follow the shape of the dose curve; as a rule, active = well fitted curve in the direction sought with a large enough effect; inconclusive = small, poorly fitted or top-dose-only effect, or another doubt; inactive = no such curve, though single readings can be large; an effect the other way counts as inactive or inconclusive.

Assays:
[1] = NCATS anti-infectives library activity on HEK293 viability as a counter-qHTS vs the C. elegans viability qHTS (AID 1745854)
In short: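 HEK293 cells, 1500 per well, exposed 24 hr at 37C in 5% CO2 to compounds in a 1:5 titration, up to 41.7 uM final. Viability read as CellTiter-Glo luminescence after 10 min at room temperature.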

[2] = NCATS anti-infectives library activity on the primary C. elegans qHTS viability assay (AID 1745855; calls by dose curve; also: potency is read from the fitted curve at half-maximal effect); conditions: C. elegans worm area imaging, day 7
In short: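 Viability is taken from GFP fluorescence of PE254-GFP-FLuc C. elegans imaged by laser cytometry over 7 days. Ten L1 worms per well grow at 21 °C on TOP10 E. coli capsules with titrated compound; levamisole marks toxicity.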

[3] = biological target: Glutathione peroxidase 1 (Homo sapiens) (UniProt P07203); assay: Primary qHTS Assay for Inhibitors of Recombinant Selenoprotein Glutathione Peroxidase 1 (GPX1) (AID 1845191); also: nearly all actives have a fitted effect of over 65% in size
Glutathione peroxidase 1 (Homo sapiens), sequence (P07203 whole entry, looked up): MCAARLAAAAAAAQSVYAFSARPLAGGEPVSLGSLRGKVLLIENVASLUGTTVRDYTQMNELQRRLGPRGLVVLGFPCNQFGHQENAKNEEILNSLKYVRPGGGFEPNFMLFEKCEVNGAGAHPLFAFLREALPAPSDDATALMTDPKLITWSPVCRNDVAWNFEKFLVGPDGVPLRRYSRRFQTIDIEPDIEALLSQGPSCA
In short: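 Recombinant GPX1 (10 nM final) was preincubated with compound for 30 min at room temperature, then reacted with 1 mM GSH, 0.5 mM CHP, 0.5 mM NADPH and 100 nM glutathione reductase; NADPH fluorescence (340/450 nm) was read at 0 and 15 min.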

[4] = Quantitative High-Throughput drug screen in 47 multiple myeloma cell lines against the NCATS MIPE library collection: Delta47_JCRB cell viability assay (AID 1918925; also: nearly all actives have a fitted effect of over 45% in size; also: potency is read from the fitted curve at half-maximal effect)
In short: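 Myeloma cell lines, 500 cells per well, exposed to MIPE 4.0 library compounds for 48 h at 37C, 5% CO2. Viability from ATP by CellTiter-Glo luminescence; normalised to DMSO (100%) and media-only (0%) wells.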

[5] = biological target: Phospholipid hydroperoxide glutathione peroxidase GPX4 (Homo sapiens) (UniProt P36969); assay: Primary qHTS Assay for Inhibitors of Recombinant Selenoprotein Glutathione Peroxidase 4 (GPX4) (AID 1845192); also: nearly all actives have a fitted effect of over 65% in size
Phospholipid hydroperoxide glutathione peroxidase GPX4 (Homo sapiens), sequence (P36969 whole entry, looked up): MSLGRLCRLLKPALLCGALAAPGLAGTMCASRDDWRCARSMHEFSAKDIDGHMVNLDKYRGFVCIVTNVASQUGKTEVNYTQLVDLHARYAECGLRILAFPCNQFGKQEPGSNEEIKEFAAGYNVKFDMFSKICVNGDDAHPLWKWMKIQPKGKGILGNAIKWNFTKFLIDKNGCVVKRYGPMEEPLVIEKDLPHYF
In short: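 GR-coupled readout: 100 nM GR, 1 mM GSH, 0.5 mM NADPH; NADPH fluorescence (ex 340/em 450 nm) read at t=0 and after 15 min RT. GPX4 200 nM, preincubated 30 min with compound; substrate 0.5 mM CHP.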

[6] = biological target: Luciferin 4-monooxygenase (Photinus pyralis) (UniProt P08659); assay: Primary firefly luciferase (FLuc) qHTS assay for identification of artifact compounds. (AID 1845220); conditions: outcome: dose series up to 54.1 µM unless noted; also: nearly all actives have a fitted effect of over 60% in size
In short: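 In this counter-screen for luciferase artifacts, test compounds met substrate (10 uM each luciferin and ATP) before 10 nM enzyme started the reaction. Light output was measured 5 min later.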

[7] = test system: Nanoluciferase (engineered Oplophorus gracilirostris luciferase); assay: Primary Nanoluciferase (NLuc) qHTS assay for identification of artifact compounds. (AID 1845222);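 also: NLuc secreted into diluted conditioned medium of S16 cells; series mostly up to about 54 µM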
In short: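 Using secreted nanoluciferase in S16 culture medium (0.22 um filtered, 1:55 dilution), compounds were preincubated 15 min at RT. Signal was generated with Nano-Glo reagent (1:100) over 5 min.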

[8] = Quantitative High-Throughput drug screen in 47 multiple myeloma cell lines against the NCATS MIPE library collection: FR4_PLB cell viability assay (AID 1918924; also: nearly all actives have a fitted effect of over 35% in size)
In short: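 CellTiter-Glo luminescence (ATP) after 48 h compound exposure, 37C/5% CO2; 500 cells/well; MIPE 4.0 approved/investigational drugs pinned in; DMSO = 100%, media only = 0% viability.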

[9] = biological target: Metallo-beta-lactamase type 2 (Klebsiella pneumoniae) (UniProt C7C422); assay: qHTS to identify inhibitors of the New Delhi Metallo-beta-lactamase (NDM): assay validation screen against the NCATS LOPAC Collection (AID 1794843);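 also: nitrocefin turnover by NDM-1 measured as 485 nm absorbance at plateau; series mostly up to about 38 µM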
Metallo-beta-lactamase type 2 (Klebsiella pneumoniae), sequence (C7C422 whole entry, looked up): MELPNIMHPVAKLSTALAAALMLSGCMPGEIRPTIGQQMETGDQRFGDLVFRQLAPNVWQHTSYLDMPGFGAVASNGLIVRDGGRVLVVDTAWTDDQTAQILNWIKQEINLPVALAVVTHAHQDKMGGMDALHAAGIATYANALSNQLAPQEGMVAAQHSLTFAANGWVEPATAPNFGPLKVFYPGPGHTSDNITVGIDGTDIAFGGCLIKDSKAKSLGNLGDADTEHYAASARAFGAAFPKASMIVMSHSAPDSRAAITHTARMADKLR
In short: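 Nitrocefin hydrolysis (50 uM substrate stock) by NDM-1, 2 nM final, was followed by 485 nm absorbance after compound preincubation; buffer was 50 mM HEPES pH 7.0, 1 uM ZnSO4, 0.01% Tween20.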

Measured: Potency

CCCCCC[C@H]1C(=O)O[C@H](C)[C@H](NC(=O)c2cccc(NC=O)c2O)C(=O)O[C@@H](C)[C@@H]1OC(=O)CC(C)C
inactive: [1] | [3]
active: [2] 7.27 µM | [4] 0.0526 µM

O=C(Oc1ccc([N+](=O)[O-])cc1)N1CCC(C(O)(c2ccc3c(c2)OCO3)c2ccc3c(c2)OCO3)CC1
not listed: [2] | [4] | [9]
inactive: all other assays above

Cc1nccc2c1[nH]c1ccccc12
inactive: [9] | [3]

NC(CCP(=O)(O)O)C(=O)O (centres undefined)
inactive: [9] | [3] | [5]

CC(=O)[C@H]1CCC2C3CC[C@H]4C[C@H](O)CC[C@]4(C)C3CC[C@@]21C (some centres undefined)
inactive: [9] | [3] | [5]

CN[C@@H]1C[C@@H](c2ccc(Cl)c(Cl)c2)c2ccccc21
inactive: [9] | [3] | [5]

NC(N)=NOCCC(N)C(=O)O (centres undefined)
inactive: [9] | [3] | [5]

CCCN(CCC)C1CCc2ccc(O)cc2C1 (centres undefined)
inactive: [9] | [3] | [5]

CC(=O)NCCc1c[nH]c2ccccc12
inactive: [9] | [3] | [5] | [6] inactive [at 86.2 µM] | [7]

Oc1ccc2c3c1O[C@H]1c4[nH]c5c(c4C[C@@]4(O)[C@@H](C2)N(CC2CC2)CC[C@]314)C[C@@]1(O)[C@H]2Cc3ccc(O)c4c3[C@@]1(CCN2CC1CC1)[C@H]5O4
inactive: [9] | [3] | [5] | [8] | [4]

O=S(=O)(F)Cc1ccccc1
inactive: [1] | [3] | [5]
active: [4] 2.96 µM

O=C1CCCN1CC#CCN1CCCC1
inactive: [9] | [3] | [5]
